Experimental findings from ChEMBL document CHEMBL3988442, “University of Dundee, Small-Polar-MMV Screening Library” (2021) are described below.

For some assays here: Results with a measured potency or affinity are listed apart.

What all share (set-up): scale not given: direction of the effect not stated beside the values
The target in experiment [1] is Protein translocase subunit SecA (Escherichia coli (strain K12)) (UniProt P10408). Nature of the experiment: Assay to Identify E. coli SecA ATPase Inhibitors. In kind it is functional. The following applies: 30 µM.
Protein translocase subunit SecA (Escherichia coli (strain K12)), sequence (P10408 whole entry): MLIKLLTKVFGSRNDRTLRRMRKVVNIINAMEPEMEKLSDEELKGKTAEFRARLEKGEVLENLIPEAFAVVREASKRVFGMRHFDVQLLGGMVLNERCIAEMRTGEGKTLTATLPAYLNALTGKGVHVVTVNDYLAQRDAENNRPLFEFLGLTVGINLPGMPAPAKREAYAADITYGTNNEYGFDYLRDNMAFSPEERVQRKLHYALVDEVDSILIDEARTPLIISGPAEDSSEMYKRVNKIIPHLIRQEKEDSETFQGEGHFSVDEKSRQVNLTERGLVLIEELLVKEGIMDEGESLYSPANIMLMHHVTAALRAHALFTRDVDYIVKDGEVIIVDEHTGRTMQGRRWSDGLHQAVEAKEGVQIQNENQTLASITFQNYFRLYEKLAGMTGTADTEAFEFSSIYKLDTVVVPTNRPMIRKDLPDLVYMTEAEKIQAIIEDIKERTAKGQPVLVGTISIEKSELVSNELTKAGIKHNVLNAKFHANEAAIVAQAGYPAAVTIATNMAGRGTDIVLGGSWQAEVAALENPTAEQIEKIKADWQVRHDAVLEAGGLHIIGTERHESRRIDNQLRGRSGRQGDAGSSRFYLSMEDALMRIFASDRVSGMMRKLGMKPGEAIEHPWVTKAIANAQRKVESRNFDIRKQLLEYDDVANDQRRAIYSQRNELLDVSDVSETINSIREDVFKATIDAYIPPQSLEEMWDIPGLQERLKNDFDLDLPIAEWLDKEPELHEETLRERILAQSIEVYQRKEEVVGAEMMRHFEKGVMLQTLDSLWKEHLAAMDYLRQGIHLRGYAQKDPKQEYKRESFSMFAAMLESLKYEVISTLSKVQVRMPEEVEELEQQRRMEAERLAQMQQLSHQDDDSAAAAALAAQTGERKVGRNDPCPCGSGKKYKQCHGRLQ
Experiment [2] has as its target T1, Ubiquitin-activating enzyme e1, putative (Leishmania donovani (strain BPK282A1)) (UniProt E9BSI1).
T1 sequence (whole entry): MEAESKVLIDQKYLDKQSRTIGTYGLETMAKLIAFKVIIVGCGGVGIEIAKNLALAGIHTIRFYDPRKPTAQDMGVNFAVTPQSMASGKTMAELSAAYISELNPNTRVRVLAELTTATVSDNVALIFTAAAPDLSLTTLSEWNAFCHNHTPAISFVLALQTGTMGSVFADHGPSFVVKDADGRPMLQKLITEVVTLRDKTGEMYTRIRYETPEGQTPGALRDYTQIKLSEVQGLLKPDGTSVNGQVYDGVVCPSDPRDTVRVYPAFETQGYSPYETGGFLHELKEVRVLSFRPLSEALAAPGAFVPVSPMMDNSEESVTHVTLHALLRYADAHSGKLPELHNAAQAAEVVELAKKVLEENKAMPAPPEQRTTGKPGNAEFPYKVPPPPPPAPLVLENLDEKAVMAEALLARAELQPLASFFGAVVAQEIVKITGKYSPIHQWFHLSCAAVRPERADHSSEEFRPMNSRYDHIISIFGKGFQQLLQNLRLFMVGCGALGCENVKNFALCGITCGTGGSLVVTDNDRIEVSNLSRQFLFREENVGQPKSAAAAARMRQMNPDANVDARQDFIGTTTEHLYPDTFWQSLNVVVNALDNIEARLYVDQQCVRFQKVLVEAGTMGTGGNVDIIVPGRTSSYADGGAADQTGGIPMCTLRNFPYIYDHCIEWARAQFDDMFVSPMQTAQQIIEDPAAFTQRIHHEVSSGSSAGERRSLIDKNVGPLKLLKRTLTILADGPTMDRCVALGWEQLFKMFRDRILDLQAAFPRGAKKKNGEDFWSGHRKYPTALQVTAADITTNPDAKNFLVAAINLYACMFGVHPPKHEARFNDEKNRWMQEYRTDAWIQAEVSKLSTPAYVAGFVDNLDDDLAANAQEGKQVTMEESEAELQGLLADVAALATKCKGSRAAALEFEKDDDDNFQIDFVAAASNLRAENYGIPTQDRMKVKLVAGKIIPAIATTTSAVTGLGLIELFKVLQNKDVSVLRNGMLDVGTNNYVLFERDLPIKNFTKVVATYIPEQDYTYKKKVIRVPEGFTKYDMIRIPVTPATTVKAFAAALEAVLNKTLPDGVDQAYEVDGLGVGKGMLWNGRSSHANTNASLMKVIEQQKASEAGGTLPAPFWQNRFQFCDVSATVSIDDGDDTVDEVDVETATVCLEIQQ
Nature of the experiment: Leishmania donovani Ubiquitin Activating Enzyme (LdE1). The class given is functional. The note with it: 30 µM.

Experiment [3] deals with AMP-activated protein kinase, AMPK (Homo sapiens) (UniProt P54646+O43741+P54619+Q9UGJ0+Q9Y478+Q13131+Q9UGI9). As to the kind of experiment: AMP-dependent Kinase enzyme assay. An in vitro enzyme assay that detects ADP turnover that is directly proportional to AMPK activity. This uses naive AMPK that is activated during the assay with MK-8722. The following applies: 30 µM. In kind it is functional.

Experiment [4] deals with Sialic acid-binding Ig-like lectin 9 (Homo sapiens) (UniProt Q9Y336). As to the kind of experiment: Hs-Siglec9 ALPHAscreen SOP 20170721. The note with it: 10 µM. (In Alpha technology, singlet oxygen from a donor bead excites a nearby acceptor bead.)
Sialic acid-binding Ig-like lectin 9 (Homo sapiens), sequence (Q9Y336 whole entry): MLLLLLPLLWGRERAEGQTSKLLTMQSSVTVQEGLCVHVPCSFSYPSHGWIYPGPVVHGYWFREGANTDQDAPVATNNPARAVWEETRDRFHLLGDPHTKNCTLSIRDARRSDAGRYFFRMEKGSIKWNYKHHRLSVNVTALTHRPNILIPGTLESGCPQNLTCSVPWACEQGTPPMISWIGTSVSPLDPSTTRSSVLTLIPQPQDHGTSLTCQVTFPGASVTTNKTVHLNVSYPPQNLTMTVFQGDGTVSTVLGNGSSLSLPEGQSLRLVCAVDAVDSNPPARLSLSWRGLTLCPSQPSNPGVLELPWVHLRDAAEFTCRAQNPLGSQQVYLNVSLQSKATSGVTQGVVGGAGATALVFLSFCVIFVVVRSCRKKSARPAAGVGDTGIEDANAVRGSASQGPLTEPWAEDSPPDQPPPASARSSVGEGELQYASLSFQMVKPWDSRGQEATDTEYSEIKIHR
In a further experiment the test system is Trypanosoma cruzi. Nature of the experiment: Trypanosoma cruzi phosphomannomutase and mannose-1-phosphate guanylyltransferase assay. The class given is functional. The following applies: 10 µM.
The target of experiment [5] is T2, Arginase-2, mitochondrial (Homo sapiens) (UniProt P78540).
T2 sequence (whole entry): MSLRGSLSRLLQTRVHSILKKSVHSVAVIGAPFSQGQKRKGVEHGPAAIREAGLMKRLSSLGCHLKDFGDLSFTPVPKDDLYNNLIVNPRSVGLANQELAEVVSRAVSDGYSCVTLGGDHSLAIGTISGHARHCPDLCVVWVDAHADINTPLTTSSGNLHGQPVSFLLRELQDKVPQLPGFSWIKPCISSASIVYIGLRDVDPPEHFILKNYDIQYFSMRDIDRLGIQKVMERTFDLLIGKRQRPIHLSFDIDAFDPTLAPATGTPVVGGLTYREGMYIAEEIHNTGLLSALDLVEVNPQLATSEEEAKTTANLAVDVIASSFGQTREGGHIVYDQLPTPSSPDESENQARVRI
Nature of the experiment: in vitro enzyme assay to detect the production of urea directly proportional to the activity of Arginase II. Note: in the data most compounds retested in dose-response had high values. The class given is functional. The following applies: 33.3 µM.

In experiment [6] the target is T3, Proteasome subunit beta (Trypanosoma cruzi) (UniProt O96673).
T3 sequence (whole entry): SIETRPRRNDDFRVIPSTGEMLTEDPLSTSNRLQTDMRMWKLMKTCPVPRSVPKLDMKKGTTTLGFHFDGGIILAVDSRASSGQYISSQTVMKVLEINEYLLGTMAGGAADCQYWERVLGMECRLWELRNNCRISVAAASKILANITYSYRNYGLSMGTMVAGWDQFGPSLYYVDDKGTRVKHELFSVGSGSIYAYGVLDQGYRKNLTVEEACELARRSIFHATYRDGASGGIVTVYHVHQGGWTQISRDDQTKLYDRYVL
Nature of the experiment: Trypanosoma cruzi proteasome chymotrypsin-like activity (TcProtChymo) assay. Note: in the data most compounds retested in dose-response had high values. In kind it is functional. The following applies: 9.37 µM.

A further experiment is filed under the species Homo sapiens. As to the kind of experiment: To identify inhibition of the IFN signalling (Jak-Stat) pathway via expression of an eGFP reporter gene under the control of an IFN-stimulated response element (ISRE) containing MxA promoter. The class given is functional. The following applies: 30 µM. For orientation: In a reporter assay the amount or activity of a reporter protein is the signal.

For experiment [7], the target named is T4, Tyrosyl-tRNA synthetase, putative (Trypanosoma cruzi (strain CL Brener)) (UniProt Q4DSP6).
T4 sequence (whole entry): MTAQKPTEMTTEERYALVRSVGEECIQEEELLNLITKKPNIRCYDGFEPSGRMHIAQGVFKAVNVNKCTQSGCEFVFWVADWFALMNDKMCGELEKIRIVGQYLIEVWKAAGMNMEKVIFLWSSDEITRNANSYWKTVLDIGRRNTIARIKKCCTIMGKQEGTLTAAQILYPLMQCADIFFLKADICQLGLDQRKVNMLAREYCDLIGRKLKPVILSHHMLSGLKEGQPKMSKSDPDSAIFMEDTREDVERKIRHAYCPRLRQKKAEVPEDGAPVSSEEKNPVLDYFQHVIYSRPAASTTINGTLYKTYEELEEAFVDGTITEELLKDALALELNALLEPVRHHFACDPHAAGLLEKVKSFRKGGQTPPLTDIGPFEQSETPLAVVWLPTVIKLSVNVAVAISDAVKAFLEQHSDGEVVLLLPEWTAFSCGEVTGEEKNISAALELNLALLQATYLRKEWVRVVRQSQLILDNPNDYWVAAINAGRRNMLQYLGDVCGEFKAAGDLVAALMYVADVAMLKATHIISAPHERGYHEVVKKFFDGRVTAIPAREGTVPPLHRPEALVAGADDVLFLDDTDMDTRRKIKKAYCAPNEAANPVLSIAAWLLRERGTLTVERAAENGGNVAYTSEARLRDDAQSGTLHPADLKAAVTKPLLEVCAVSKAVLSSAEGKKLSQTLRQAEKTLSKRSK
Nature of the experiment: Trypanosoma cruzi tyrosyl tRNA synthetase (TcYRS) _High Tyrosine SOP. Note: in the data most compounds retested in dose-response had high values. In kind it is functional. The note with it: 30 µM.

Experiment [8] concerns the target T4, Tyrosyl-tRNA synthetase, putative (Trypanosoma cruzi (strain CL Brener)). Nature of the experiment: Trypanosoma cruzi tyrosyl tRNA synthetase (TcYRS) SOP. The class given is functional. The following applies: 30 µM.
In experiment [9] the target is Chromo domain-containing protein 1 (Saccharomyces cerevisiae (strain ATCC 204508 / S288c) (Baker's yeast)) (UniProt P32657). Nature of the experiment: ScCHD-1 Enzyme Inhibition Assay. Note: in the data most compounds retested in dose-response had high values. In kind it is functional. The note with it: 30 µM.
Chromo domain-containing protein 1 (Saccharomyces cerevisiae (strain ATCC 204508 / S288c) (Baker's yeast)), sequence (P32657 whole entry, the tested form may be a part): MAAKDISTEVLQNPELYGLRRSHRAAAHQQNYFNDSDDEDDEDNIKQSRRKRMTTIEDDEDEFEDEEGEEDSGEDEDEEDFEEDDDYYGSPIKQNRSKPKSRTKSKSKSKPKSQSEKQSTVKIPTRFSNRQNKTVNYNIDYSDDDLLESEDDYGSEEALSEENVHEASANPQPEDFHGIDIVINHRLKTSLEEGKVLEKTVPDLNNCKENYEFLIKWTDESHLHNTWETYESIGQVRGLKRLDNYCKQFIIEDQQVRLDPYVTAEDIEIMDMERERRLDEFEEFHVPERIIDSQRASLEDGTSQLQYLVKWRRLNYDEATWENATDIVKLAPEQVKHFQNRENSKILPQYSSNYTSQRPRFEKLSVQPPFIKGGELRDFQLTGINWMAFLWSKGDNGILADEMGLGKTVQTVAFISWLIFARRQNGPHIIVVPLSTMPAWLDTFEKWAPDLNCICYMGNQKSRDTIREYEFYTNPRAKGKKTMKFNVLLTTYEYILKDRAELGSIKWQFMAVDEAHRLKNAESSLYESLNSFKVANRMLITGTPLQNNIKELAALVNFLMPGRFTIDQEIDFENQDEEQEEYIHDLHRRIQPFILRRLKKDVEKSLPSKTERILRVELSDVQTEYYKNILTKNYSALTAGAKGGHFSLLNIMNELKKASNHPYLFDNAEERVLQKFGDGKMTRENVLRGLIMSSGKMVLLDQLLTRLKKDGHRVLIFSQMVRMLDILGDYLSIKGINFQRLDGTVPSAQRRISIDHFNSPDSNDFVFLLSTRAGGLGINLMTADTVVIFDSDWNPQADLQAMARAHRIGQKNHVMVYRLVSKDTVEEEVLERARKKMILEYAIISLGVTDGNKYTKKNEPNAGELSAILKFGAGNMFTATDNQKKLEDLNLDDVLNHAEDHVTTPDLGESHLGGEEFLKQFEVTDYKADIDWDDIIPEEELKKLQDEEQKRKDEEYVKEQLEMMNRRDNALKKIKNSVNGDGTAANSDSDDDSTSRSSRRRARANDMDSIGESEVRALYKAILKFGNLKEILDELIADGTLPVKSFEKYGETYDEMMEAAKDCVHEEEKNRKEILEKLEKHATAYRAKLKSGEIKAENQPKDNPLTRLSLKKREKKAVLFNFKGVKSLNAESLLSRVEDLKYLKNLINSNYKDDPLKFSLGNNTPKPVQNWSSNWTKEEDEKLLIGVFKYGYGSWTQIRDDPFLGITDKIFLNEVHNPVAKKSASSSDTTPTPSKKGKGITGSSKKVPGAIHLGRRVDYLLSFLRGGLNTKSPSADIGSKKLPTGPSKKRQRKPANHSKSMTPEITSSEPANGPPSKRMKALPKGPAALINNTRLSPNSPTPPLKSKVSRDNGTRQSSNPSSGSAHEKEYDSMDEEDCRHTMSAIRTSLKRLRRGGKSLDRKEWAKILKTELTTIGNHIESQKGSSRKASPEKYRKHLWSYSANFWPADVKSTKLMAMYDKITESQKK

For `O=C(O)C1(Cc2cc(-c3ccc(F)cc3F)no2)CCOCC1`, the Percent Effect was -4.49% in experiment [1]; 4.05% in experiment [2]; 11% in experiment [3]; -5.88% in [4]; -8.3% in the experiment on Trypanosoma cruzi; -9.51% in experiment [5]. Besides, the Percent Effect in experiment [6] is 14.2%; in the experiment filed under Homo sapiens, 6.33%; in experiment [7] it was -4.3%; in experiment [8], -1.3%; in experiment [9], -7.79%.
`CNC(=O)C(C)(C)NC(=O)c1cc(OCC2CCC2)cc(C(=O)OC)c1`: the Percent Effect in experiment [1] is -0.888%; in experiment [2], 11%; in experiment [3] it was 28.1%; in experiment [4], -1.12%; with Trypanosoma cruzi, 2.35%; in experiment [5], 15.9%. The Percent Effect in experiment [6] is 12.6%; in the experiment listed under Homo sapiens, 31.3%; in experiment [7], 6.45%; in experiment [8] it was 15%; in experiment [9], -3.04%.
Take `CCOC[C@@H]1CCC[C@@]12CN(Cc1nccs1)CCO2`: the Percent Effect is 0.173% in experiment [1]; 16% in experiment [2]; -1.62% in experiment [3]; -5.32% in experiment [4]; 0.787% in the experiment on Trypanosoma cruzi; 3.5% in [5]. The Percent Effect was 17.4% in [6]; 10.8% in the experiment listed under Homo sapiens; 7.45% in experiment [7]; 19.2% in experiment [8]; -7.27% in [9].
Consider `CCc1nsc(NC2CCCn3nc(COC)nc32)n1` (stereo not given), for which the Percent Effect in [1] is -4.32%; in [2] it was 13.3%; in experiment [3], -5.77%; in experiment [4], 21.4%; in the experiment with Trypanosoma cruzi, 4.77%; in [5], 16.7%. Moreover, the Percent Effect in [6] was 9.94%; in the experiment listed under Homo sapiens, 7.13%; in experiment [7], 3.83%; in experiment [8] it was 13.6%; in [9], -6.59%.
As to `Cn1ccnc1-c1ccccc1C(=O)N1CCc2c(nc(N)[nH]c2=O)C1`, the Percent Effect is -3.72% in experiment [1]; 7.79% in experiment [2]; 3.19% in experiment [3]; 4.47% in experiment [4]; -2.06% with Trypanosoma cruzi; -6.9% in experiment [5]. Moreover, the Percent Effect in experiment [6] stood at 16.8%; in the experiment listed under Homo sapiens, 5.31%; in experiment [7], 4.3%; in [8], 11.1%; in [9], 3.09%.
As to `Cc1ccc(CN(Cc2ccccn2)C2CC(C)(C)NC(C)(C)C2)s1`, the Percent Effect in [1] was -1.39%; in experiment [2], -4.05%; in [3], 8.17%; in [4], 7.72%; in the experiment on Trypanosoma cruzi, -3.95%; in experiment [5] it was -0.232%. The Percent Effect in experiment [6] was 8.27%; in the experiment filed under Homo sapiens, 5.16%; in [7], 4.3%; in experiment [8] it was 3.9%; in experiment [9] it was -9.63%.
With `CS(=O)(=O)N1CC[C@H]2[C@H](C[C@@H](Cn3cncn3)N2CC2CC2)C1`, the Percent Effect in experiment [1] is -6.68%; in experiment [2], 10.4%; in [3] it was 9.89%; in experiment [4], 7.05%; in the experiment on Trypanosoma cruzi, -1.87%; in experiment [5], -4.14%. The Percent Effect in [6] was 7.16%; in the experiment filed under Homo sapiens it was -4%; in experiment [7], 3.23%; in [8] it was 6.17%; in experiment [9], -0.097%.
On to `CC(C)(C)c1nc(CN2CCCC(Cn3cncn3)C2)cs1` (stereo not given), for which the Percent Effect in experiment [1] was -0.434%; in experiment [2] it was 21.6%; in experiment [3], -0.165%; in [4] it was -3.27%; in the experiment with Trypanosoma cruzi, 5%; in experiment [5], -17.6%. Besides, the Percent Effect in [6] was 10.6%; in the experiment listed under Homo sapiens, 3.9%; in experiment [7], 1.48%; in experiment [8], 18.5%; in experiment [9] it was -8.38%.
Take `CC(C)(C)c1ncc(C(=O)NCCNC(=O)c2ccccc2)s1`: the Percent Effect in experiment [1] was -3.42%; in [2], 21.1%; in [3], -4.68%; in experiment [4] it was 1.92%; in the experiment on Trypanosoma cruzi, -3.64%; in [5], 0.36%. In addition, the Percent Effect in [6] was 10.7%; in the experiment listed under Homo sapiens, 12.2%; in [7] it was 7.39%; in experiment [8], 18.5%; in experiment [9], -4.66%.
For the compound `Cc1cc2nc(SCC(=O)N3CCCC3)n(-c3ccccc3)c(=O)c2[nH]1`, the Percent Effect in experiment [1] is -2.59%; in experiment [2], 2.63%; in [3], 7.28%; in experiment [4], -3.44%; in the experiment on Trypanosoma cruzi, -3.02%; in experiment [5] it was 9.47%. Besides, the Percent Effect in [6] is 19.6%; in the experiment listed under Homo sapiens it was -5.99%; in experiment [7], 6.38%; in [8], 2.6%; in experiment [9], -5.49%.
